# About 1,300 (0.68%) of roughly 190,000 compounds were called active. The full list was thinned out, with actives kept by preference. Values without a mark were called inactive. No stated cut-off is given here; in the data, active means inhibition above about 50%; inactive means the rest.
# Target: Mannose-6-phosphate isomerase (Homo sapiens) (UniProt P34949)
# Assay: human PMI inhibitors, high substrate, primary screen, biochemical, fluorescence intensity, high mannose 6-phosphate (AID 1220)
# Conditions: recombinant PMI enzyme, coupled fluorescence intensity; at 20 µM; stronger effect = higher value
# Mannose-6-phosphate isomerase (Homo sapiens), sequence (P34949 whole entry, looked up): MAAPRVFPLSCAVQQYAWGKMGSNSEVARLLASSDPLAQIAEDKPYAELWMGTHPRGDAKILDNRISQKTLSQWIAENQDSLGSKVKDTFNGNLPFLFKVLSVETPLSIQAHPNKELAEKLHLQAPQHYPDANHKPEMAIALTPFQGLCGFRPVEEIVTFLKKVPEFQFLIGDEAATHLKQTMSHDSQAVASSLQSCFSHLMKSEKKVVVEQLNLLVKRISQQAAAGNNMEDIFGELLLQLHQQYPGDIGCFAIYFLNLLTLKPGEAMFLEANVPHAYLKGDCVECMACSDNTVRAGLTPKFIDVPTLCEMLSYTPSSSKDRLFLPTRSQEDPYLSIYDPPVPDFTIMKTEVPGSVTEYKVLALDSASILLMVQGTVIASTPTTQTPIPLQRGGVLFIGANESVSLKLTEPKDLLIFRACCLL
row,SMILES,inhibition
1,CCc1c(C(C)S(=O)(=O)c2ccc(C)cc2)[nH]c(=O)n1-c1ccc(OC(F)(F)F)cc1 (configuration not stated),-28.2%
2,COc1ccc(C(c2sc3nc(C)nn3c2O)N2CCCCC2)cc1 (configuration not stated),4.3%
3,COC(=O)C1=C(C)OC(N)=C(C#N)C1c1cccnc1 (configuration not stated),0.3%
4,O=C(O)C1C2CCC(O2)C1C(=O)Nc1cccc(F)c1 (configuration not stated),-3.7%
5,CCSc1nc2sc3c(c2c(=O)n1C1CCCCC1)CCN(C)C3,-33.5%
6,Cc1cnc(CN2CCc3c([nH]c4ccccc34)C2CC(C)C)[nH]1 (configuration not stated),11.2%
7,CN(CCO)c1nc(N)c2c(N)nc3c(c2c1C#N)CC(=O)N3Cc1cccs1,33.7%
8,Cc1ccc(C2=NC(=O)/C(=C/c3cc(O)c(O)c(Br)c3)S2)cc1,53.2% (active)
9,C=CCOc1c(Br)cc(CNc2ccc(NC(=O)C(C)C)c(OC)c2)cc1OCC,57.7% (active)
10,CC(=O)OCc1c(F)c(F)c(-n2nc(C)cc2C)c(F)c1F,1.5%
11,Cc1csc(NC(=O)c2ccc(OCC3CCCO3)cc2)n1 (configuration not stated),1.2%
12,O=C(O)c1ccccc1NS(=O)(=O)c1ccc2c3c(cccc13)C(=O)N2,-2%
13,Cc1[nH][nH]c(=O)c1C(c1c(C)[nH][nH]c1=O)c1cn(Cc2cccc3ccccc23)c2ccccc12,56% (active)
14,N#Cc1c(NC(=O)CSc2nnc(-c3ccccc3)o2)sc2c1CCCC2,4.2%
15,Cn1c(=O)c2c(nc(N3CCCC3)n2CC(O)CO)n(C)c1=O (configuration not stated),-12.4%
16,Cc1ccc(Cc2cnc(NC(=O)/C(C#N)=C/c3ccc(-c4ccccc4[N+](=O)[O-])o3)s2)cc1,30.3%
17,O=c1nc2s/c(=C\c3ccc(-c4ccccc4[N+](=O)[O-])o3)c(=O)n2nc1-c1ccccc1,50.5% (active)
18,CCCCCCC(=O)N=Nc1c(O)[nH]c2ccc([N+](=O)[O-])cc12,1.3%
19,CCC(=O)NC(c1ccc([N+](=O)[O-])cc1)c1c(O)ccc2ccccc12 (configuration not stated),14.3%
20,Cc1c(NC(=O)CN2CCN(c3ccccc3)CC2)c(=O)n(-c2ccccc2)n1C,-8.2%
21,CCOC(=O)C1Sc2[nH]c(=O)sc2C(c2ccc(Cl)cc2)C1C(=O)OCC (configuration not stated),-88.8%

row,SMILES,inhibition
1,O=CN1CCN(C(C(=O)NC2CCCCC2)c2cc3c(cc2[N+](=O)[O-])OCO3)CC1 (configuration not stated),58.3% (active)
2,CCCCCCCSc1nnc(-c2ccccc2N)c(=O)[nH]1,13.6%
3,Cc1ccc2cc(S(=O)(=O)NCCCN3CCOCC3)ccc2c1,4.1%
4,Cc1ccc2nc(C)c(C)nc2c1N,23.4%
5,COc1ccc(OCC(=O)NC(CC(=O)O)c2ccc(OC)c(OC)c2)cc1 (configuration not stated),-11.4%
6,O=C1S/C(=C\c2ccc(N3CCOCC3)o2)C(=O)N1c1ccccc1,53.8% (active)
7,CC(=O)Nc1cccc(NC(=S)Nc2ccc(F)cc2F)c1,55.8% (active)
8,O=C1NC(Cc2ccccc2)C(=O)N1Cc1cc([N+](=O)[O-])cc2c1OCOC2 (configuration not stated),-4.9%
9,COc1ccc(NC(=S)Nc2ccc3cn[nH]c3c2)cc1,48.7%
10,CC(/C=N/NC(=O)CSc1nnc(SCc2ccccc2)s1)=C\c1ccco1,54.7% (active)
11,Cc1ccsc1C(=O)OC1CCOC1=O (configuration not stated),-9.2%
12,COCCSc1nnc(NC(=O)C2CCCCC2)s1,-1.4%
13,CCOC(=O)Cc1nnc(-c2ccccc2)o1,40.2%
14,COc1ccc2c(c1)C(C1C(=O)CCCC1=O)c1ccccc1O2 (configuration not stated),2.9%
15,CC1(C)Cc2ccccc2/C(=C/C(=O)N2CCCCCC2)N1,-22.6%
16,O=C1c2cccc3c(O)ccc(c23)C(=O)N1Cc1ccco1,64.3% (active)
17,Cc1ccc2nsnc2c1NS(=O)(=O)c1c(C)ccc2nsnc12,30.6%
18,O=[N+]([O-])c1ccc(Cl)cc1Sc1ccccn1,2.7%
19,Cc1ccc(Cl)cc1NC(=S)N(CCCN1CCOCC1)Cc1ccco1,-6.2%
20,CC(=O)Nc1nonc1NC(C)=O,10.7%
21,CC(=O)NC(c1cccs1)c1cc([N+](=O)[O-])c2cccnc2c1O (configuration not stated),43.2%

row,SMILES,inhibition
1,COC(=O)c1c(-c2ccco2)csc1NC(=O)C1CC=CCC1C(=O)O (configuration not stated),59% (active)
2,COc1ccc(C(=O)C[n+]2cn(C(F)F)c3ccccc32)c(F)c1,-11.8%
3,CCC(C)C(NC(=O)c1ccc(Cl)cc1Cl)C(=O)O (configuration not stated),1.7%
4,CCOC(=O)C(=O)Nc1ccc([N+](=O)[O-])cc1OC,16.8%
5,CCn1c(-c2ccccc2Cl)nn(CC(=O)Nc2cc(Cl)ccc2Cl)c1=S,4.7%
6,O=C(N/C(=C/c1cccs1)c1nc2ccccc2[nH]1)c1ccccc1,-4.7%
7,O=c1c(Cl)c(N/N=C/c2ccc(Br)cc2)cnn1-c1ccccc1,4.9%
8,Cc1ccc2cn[nH]c2c1N,58.3% (active)
9,O=C1C2C3C=CC(C3)C2C(=O)N1c1ccccc1OS(=O)(=O)c1ccccc1 (configuration not stated),-5%
10,O=C(c1ccccc1)N1CCOC12CCN(c1ncc(C(F)(F)F)cc1Cl)CC2,2.1%
11,CCOc1ccccc1/C=N/NC(=O)c1cccc(S(=O)(=O)N(CC)CC)c1,5.1%
12,O=C(O)/C(=C\c1ccccc1Cl)c1ccc(S(=O)(=O)N2CCCCC2)s1,-23%
13,CCN(CC)c1ccc(/C=N/N2CCN(Cc3ccccc3)CC2)c(O)c1,53% (active)
14,CCCN1CCN(CCCNC(=O)CCNC(=O)Cn2ccc3ccccc3c2=O)CC1,-3.5%
15,Cc1cc(Cl)ccc1OCCCC(=O)N1CCCCC1,-5.5%
16,CCCn1c(C)cc(/C=C(\C#N)C(=O)OCC(=O)NC(=O)NC(C)(C)C)c1C,-3.7%
17,O=c1n(-c2ccc(Br)cc2)cnn1-c1ncccc1[N+](=O)[O-],-0.4%
18,O=C(CN1CCOc2ccccc21)N1CCCC1,3.6%
19,CC(C)CNC(=O)CSc1nc2scc(-c3ccccc3)c2c(=O)[nH]1,-14.2%
20,Cc1ccc(C)c(OCC(=O)N/N=C/c2ccsc2)c1,3%
